# According to PMC11006913:
# Substitutions are numbered along the chain they refer to.
# Tests used:
# Test in all cases: PBM; 200 nM protein, PBS
# Conditions in all cases: dsDNA, one strand shown
# VENTX [1] = biological target: T1, VENTX (Homo sapiens, UniProt O95231 78-163, R121Q)
# T1 sequence: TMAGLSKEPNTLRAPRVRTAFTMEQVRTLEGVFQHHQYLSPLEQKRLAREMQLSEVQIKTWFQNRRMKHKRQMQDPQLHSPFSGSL
# VENTX [2] = biological target: T2, VENTX (Homo sapiens, UniProt O95231 78-163)
# T2 sequence: T1 sequence with Q44R
# VENTX [3] = biological target: T3, VENTX (Homo sapiens, UniProt O95231 78-163, Y115F)
# T3 sequence: T1 sequence with Y38F, Q44R
# HOXB6 [4] = biological target: HOXB6 (Homo sapiens, UniProt P17509 132-218, K202E)
# HOXB6 [5] = biological target: HOXB6 (Homo sapiens, UniProt P17509 132-218)
# MSX2 [6] = biological target: MSX2 (Homo sapiens, UniProt P35548 130-214, R199I)
# MSX2 [7] = biological target: MSX2 (Homo sapiens, UniProt P35548 130-214)
# MSX2 [8] = biological target: MSX2 (Homo sapiens, UniProt P35548 130-214, F161Y)
# NKX2-6 = biological target: T4, NKX2-6 (Homo sapiens, UniProt A6NCS4 118-204, R150C)
# T4 sequence: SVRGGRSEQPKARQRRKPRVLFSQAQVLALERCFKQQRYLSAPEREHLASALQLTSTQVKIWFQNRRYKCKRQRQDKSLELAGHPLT
# ALX3 [9] = biological target: ALX3 (Homo sapiens, UniProt O95076 139-225, N203Q)
# ALX3 [10] = biological target: ALX3 (Homo sapiens, UniProt O95076 139-225)
# ALX3 [11] = biological target: ALX3 (Homo sapiens, UniProt O95076 139-225, L168Q)
# ALX3 [12] = biological target: ALX3 (Homo sapiens, UniProt O95076 139-225, L168V)
# ALX3 [13] = biological target: ALX3 (Homo sapiens, UniProt O95076 139-225, N203S)
# HOXA2 [14] = biological target: HOXA2 (Homo sapiens, UniProt O43364 129-215, R185T)
# HOXA2 [15] = biological target: HOXA2 (Homo sapiens, UniProt O43364 129-215, R185K)
# HOXA2 [16] = biological target: HOXA2 (Homo sapiens, UniProt O43364 129-215, Y150S)
# HOXA2 [17] = biological target: HOXA2 (Homo sapiens, UniProt O43364 129-215)
# ALX1 [18] = biological target: ALX1 (Homo sapiens, UniProt Q15699 118-204, L144V)
# ALX1 [19] = biological target: ALX1 (Homo sapiens, UniProt Q15699 118-204, L144R)
# PROP1 [20] = biological target: PROP1 (Homo sapiens, UniProt O75360 56-141)
# PROP1 [21] = biological target: PROP1 (Homo sapiens, UniProt O75360 56-141, R99H)
# PROP1 [22] = biological target: PROP1 (Homo sapiens, UniProt O75360 56-141, F88S)
# ALX1 [23] = biological target: ALX1 (Homo sapiens, UniProt Q15699 118-204)
# VAX1 [24] = biological target: VAX1 (Homo sapiens, UniProt Q5SQQ9 86-172)
# VAX1 [25] = biological target: VAX1 (Homo sapiens, UniProt Q5SQQ9 86-172, T142I)
# VAX1 [26] = biological target: VAX1 (Homo sapiens, UniProt Q5SQQ9 86-172, K157R)
# VAX1 (Homo sapiens, UniProt Q5SQQ9 86-172, K157R), sequence (Q5SQQ9 86-172 K157R): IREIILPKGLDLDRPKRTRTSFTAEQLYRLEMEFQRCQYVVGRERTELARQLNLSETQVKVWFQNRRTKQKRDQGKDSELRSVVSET
# ALX3 (Homo sapiens, UniProt O95076 139-225, N203Q), sequence (O95076 139-225 N203Q): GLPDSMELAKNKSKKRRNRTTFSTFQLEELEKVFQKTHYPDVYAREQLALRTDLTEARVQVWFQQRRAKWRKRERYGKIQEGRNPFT
# ALX3 (Homo sapiens, UniProt O95076 139-225, N203S), sequence (O95076 139-225 N203S): as the sequence (O95076 139-225 N203Q) above, with Q65S counted along it
# ALX3 (Homo sapiens, UniProt O95076 139-225), sequence (O95076 139-225): as the sequence (O95076 139-225 N203Q) above, with Q65N counted along it
# ALX3 (Homo sapiens, UniProt O95076 139-225, L168V), sequence (O95076 139-225 L168V): as the sequence (O95076 139-225 N203Q) above, with L30V, Q65N counted along it
# HOXB6 (Homo sapiens, UniProt P17509 132-218), sequence (P17509 132-218): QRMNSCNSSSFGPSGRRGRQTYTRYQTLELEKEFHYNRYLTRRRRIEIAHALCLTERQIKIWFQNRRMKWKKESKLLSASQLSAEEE
# VAX1 (Homo sapiens, UniProt Q5SQQ9 86-172, T142I), sequence (Q5SQQ9 86-172 T142I): as the sequence (Q5SQQ9 86-172 K157R) above, with T57I, R72K counted along it
# MSX2 (Homo sapiens, UniProt P35548 130-214), sequence (P35548 130-214): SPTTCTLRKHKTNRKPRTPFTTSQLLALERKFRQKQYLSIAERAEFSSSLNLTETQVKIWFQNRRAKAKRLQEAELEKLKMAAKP
# HOXB6 (Homo sapiens, UniProt P17509 132-218, K202E), sequence (P17509 132-218 K202E): as the sequence (P17509 132-218) above, with K71E counted along it
# ALX3 (Homo sapiens, UniProt O95076 139-225, L168Q), sequence (O95076 139-225 L168Q): as the sequence (O95076 139-225 N203Q) above, with L30Q, Q65N counted along it
# VAX1 (Homo sapiens, UniProt Q5SQQ9 86-172), sequence (Q5SQQ9 86-172): as the sequence (Q5SQQ9 86-172 K157R) above, with R72K counted along it
# MSX2 (Homo sapiens, UniProt P35548 130-214, R199I), sequence (P35548 130-214 R199I): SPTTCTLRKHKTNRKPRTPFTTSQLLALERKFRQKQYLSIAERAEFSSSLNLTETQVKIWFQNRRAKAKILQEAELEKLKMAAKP
# MSX2 (Homo sapiens, UniProt P35548 130-214, F161Y), sequence (P35548 130-214 F161Y): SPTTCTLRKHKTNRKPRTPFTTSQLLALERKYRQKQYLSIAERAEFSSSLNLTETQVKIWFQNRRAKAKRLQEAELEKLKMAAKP
# ALX1 (Homo sapiens, UniProt Q15699 118-204, L144R), sequence (Q15699 118-204 L144R): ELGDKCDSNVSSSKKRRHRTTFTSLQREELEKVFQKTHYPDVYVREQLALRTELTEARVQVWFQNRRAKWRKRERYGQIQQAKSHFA
# HOXA2 (Homo sapiens, UniProt O43364 129-215, Y150S), sequence (O43364 129-215 Y150S): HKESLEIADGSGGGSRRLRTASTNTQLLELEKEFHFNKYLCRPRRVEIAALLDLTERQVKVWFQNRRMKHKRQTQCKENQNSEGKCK
# PROP1 (Homo sapiens, UniProt O75360 56-141, F88S), sequence (O75360 56-141 F88S): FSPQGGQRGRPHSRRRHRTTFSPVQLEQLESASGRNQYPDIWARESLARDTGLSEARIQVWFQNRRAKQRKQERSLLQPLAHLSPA
# HOXA2 (Homo sapiens, UniProt O43364 129-215, R185T), sequence (O43364 129-215 R185T): as the sequence (O43364 129-215 Y150S) above, with S22Y, R57T counted along it
# ALX1 (Homo sapiens, UniProt Q15699 118-204), sequence (Q15699 118-204): as the sequence (Q15699 118-204 L144R) above, with R27L counted along it
# HOXA2 (Homo sapiens, UniProt O43364 129-215), sequence (O43364 129-215): as the sequence (O43364 129-215 Y150S) above, with S22Y counted along it
# HOXA2 (Homo sapiens, UniProt O43364 129-215, R185K), sequence (O43364 129-215 R185K): as the sequence (O43364 129-215 Y150S) above, with S22Y, R57K counted along it
# PROP1 (Homo sapiens, UniProt O75360 56-141), sequence (O75360 56-141): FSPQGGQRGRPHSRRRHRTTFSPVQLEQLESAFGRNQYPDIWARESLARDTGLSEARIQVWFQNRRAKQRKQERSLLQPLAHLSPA
# PROP1 (Homo sapiens, UniProt O75360 56-141, R99H), sequence (O75360 56-141 R99H): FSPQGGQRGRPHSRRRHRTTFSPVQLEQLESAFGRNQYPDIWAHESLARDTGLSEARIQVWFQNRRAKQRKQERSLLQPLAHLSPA
# ALX1 (Homo sapiens, UniProt Q15699 118-204, L144V), sequence (Q15699 118-204 L144V): as the sequence (Q15699 118-204 L144R) above, with R27V counted along it
sequence,measurement,setting,value
CGCATGCG,binding signal,VENTX [1],"8.34 upbm affinity estimate (log intensity, higher = more binding, comparable within an allelic series)"
same,binding signal,VENTX [2],"8.73 upbm affinity estimate (log intensity, higher = more binding, comparable within an allelic series)"
same,binding signal,VENTX [3],"8.4 upbm affinity estimate (log intensity, higher = more binding, comparable within an allelic series)"
AGCGATTA,binding signal,VENTX [1],"11.2 upbm affinity estimate (log intensity, higher = more binding, comparable within an allelic series)"
same,binding signal,VENTX [2],"12.3 upbm affinity estimate (log intensity, higher = more binding, comparable within an allelic series)"
same,binding signal,VENTX [3],"11.3 upbm affinity estimate (log intensity, higher = more binding, comparable within an allelic series)"
CTAATGGC,binding signal,VENTX [1],"12 upbm affinity estimate (log intensity, higher = more binding, comparable within an allelic series)"
same,binding signal,VENTX [2],"12.7 upbm affinity estimate (log intensity, higher = more binding, comparable within an allelic series)"
same,binding signal,VENTX [3],"11.8 upbm affinity estimate (log intensity, higher = more binding, comparable within an allelic series)"
CCGAGCCC,binding signal,VENTX [1],"8.05 upbm affinity estimate (log intensity, higher = more binding, comparable within an allelic series)"
same,binding signal,VENTX [2],"8.08 upbm affinity estimate (log intensity, higher = more binding, comparable within an allelic series)"
same,binding signal,VENTX [3],"8.04 upbm affinity estimate (log intensity, higher = more binding, comparable within an allelic series)"
CGCTAGGC,binding signal,VENTX [1],"8.19 upbm affinity estimate (log intensity, higher = more binding, comparable within an allelic series)"
same,binding signal,VENTX [2],"8.31 upbm affinity estimate (log intensity, higher = more binding, comparable within an allelic series)"
same,binding signal,VENTX [3],"8.19 upbm affinity estimate (log intensity, higher = more binding, comparable within an allelic series)"
CACTGCGC,binding signal,VENTX [1],"8.04 upbm affinity estimate (log intensity, higher = more binding, comparable within an allelic series)"
same,binding signal,VENTX [2],"8.14 upbm affinity estimate (log intensity, higher = more binding, comparable within an allelic series)"
same,binding signal,VENTX [3],"8.18 upbm affinity estimate (log intensity, higher = more binding, comparable within an allelic series)"
CATGGCGG,binding signal,VENTX [1],"7.95 upbm affinity estimate (log intensity, higher = more binding, comparable within an allelic series)"
same,binding signal,VENTX [2],"7.8 upbm affinity estimate (log intensity, higher = more binding, comparable within an allelic series)"
same,binding signal,VENTX [3],"7.87 upbm affinity estimate (log intensity, higher = more binding, comparable within an allelic series)"
CAGAGGGC,binding signal,VENTX [1],"8.16 upbm affinity estimate (log intensity, higher = more binding, comparable within an allelic series)"
same,binding signal,VENTX [2],"8.02 upbm affinity estimate (log intensity, higher = more binding, comparable within an allelic series)"
same,binding signal,VENTX [3],"8.12 upbm affinity estimate (log intensity, higher = more binding, comparable within an allelic series)"
same,binding signal,HOXB6 [4],"9.04 upbm affinity estimate (log intensity, higher = more binding, comparable within an allelic series)"
same,binding signal,HOXB6 [5],"9.01 upbm affinity estimate (log intensity, higher = more binding, comparable within an allelic series)"
CCGCGGTC,binding signal,VENTX [1],"7.69 upbm affinity estimate (log intensity, higher = more binding, comparable within an allelic series)"
same,binding signal,VENTX [2],"7.87 upbm affinity estimate (log intensity, higher = more binding, comparable within an allelic series)"
same,binding signal,VENTX [3],"7.89 upbm affinity estimate (log intensity, higher = more binding, comparable within an allelic series)"
same,binding signal,MSX2 [6],"9.33 upbm affinity estimate (log intensity, higher = more binding, comparable within an allelic series)"
same,binding signal,MSX2 [7],"9.33 upbm affinity estimate (log intensity, higher = more binding, comparable within an allelic series)"
same,binding signal,MSX2 [8],"9.33 upbm affinity estimate (log intensity, higher = more binding, comparable within an allelic series)"
CGGGTCGC,binding signal,VENTX [1],"8.13 upbm affinity estimate (log intensity, higher = more binding, comparable within an allelic series)"
same,binding signal,VENTX [2],"8.41 upbm affinity estimate (log intensity, higher = more binding, comparable within an allelic series)"
same,binding signal,VENTX [3],"8.28 upbm affinity estimate (log intensity, higher = more binding, comparable within an allelic series)"
same,binding signal,NKX2-6,"9.33 upbm affinity estimate (log intensity, higher = more binding, comparable within an allelic series)"
same,binding signal,MSX2 [6],"9.47 upbm affinity estimate (log intensity, higher = more binding, comparable within an allelic series)"
same,binding signal,MSX2 [7],"9.59 upbm affinity estimate (log intensity, higher = more binding, comparable within an allelic series)"
same,binding signal,MSX2 [8],"9.55 upbm affinity estimate (log intensity, higher = more binding, comparable within an allelic series)"
CAGGGGGG,binding signal,VENTX [1],"8.13 upbm affinity estimate (log intensity, higher = more binding, comparable within an allelic series)"
same,binding signal,VENTX [2],"8.11 upbm affinity estimate (log intensity, higher = more binding, comparable within an allelic series)"
same,binding signal,VENTX [3],"8.09 upbm affinity estimate (log intensity, higher = more binding, comparable within an allelic series)"
same,binding signal,ALX3 [9],"7.62 upbm affinity estimate (log intensity, higher = more binding, comparable within an allelic series)"
same,binding signal,ALX3 [10],"7.33 upbm affinity estimate (log intensity, higher = more binding, comparable within an allelic series)"
same,binding signal,ALX3 [11],"7.58 upbm affinity estimate (log intensity, higher = more binding, comparable within an allelic series)"
same,binding signal,ALX3 [12],"7.5 upbm affinity estimate (log intensity, higher = more binding, comparable within an allelic series)"
same,binding signal,ALX3 [13],"7.6 upbm affinity estimate (log intensity, higher = more binding, comparable within an allelic series)"
GGCGGCCC,binding signal,VENTX [1],"8.11 upbm affinity estimate (log intensity, higher = more binding, comparable within an allelic series)"
same,binding signal,VENTX [2],"8.22 upbm affinity estimate (log intensity, higher = more binding, comparable within an allelic series)"
same,binding signal,VENTX [3],"8.03 upbm affinity estimate (log intensity, higher = more binding, comparable within an allelic series)"
same,binding signal,HOXA2 [14],"7.21 upbm affinity estimate (log intensity, higher = more binding, comparable within an allelic series)"
same,binding signal,HOXA2 [15],"9.97 upbm affinity estimate (log intensity, higher = more binding, comparable within an allelic series)"
same,binding signal,HOXA2 [16],"10.3 upbm affinity estimate (log intensity, higher = more binding, comparable within an allelic series)"
same,binding signal,HOXA2 [17],"7.16 upbm affinity estimate (log intensity, higher = more binding, comparable within an allelic series)"
GTCTCCAC,binding signal,VENTX [1],"8.1 upbm affinity estimate (log intensity, higher = more binding, comparable within an allelic series)"
same,binding signal,VENTX [2],"8.02 upbm affinity estimate (log intensity, higher = more binding, comparable within an allelic series)"
same,binding signal,VENTX [3],"8.1 upbm affinity estimate (log intensity, higher = more binding, comparable within an allelic series)"
CTCCGTCC,binding signal,VENTX [1],"8.11 upbm affinity estimate (log intensity, higher = more binding, comparable within an allelic series)"
same,binding signal,VENTX [2],"8.05 upbm affinity estimate (log intensity, higher = more binding, comparable within an allelic series)"
same,binding signal,VENTX [3],"8.03 upbm affinity estimate (log intensity, higher = more binding, comparable within an allelic series)"
same,binding signal,ALX1 [18],"6.35 upbm affinity estimate (log intensity, higher = more binding, comparable within an allelic series)"
same,binding signal,ALX1 [19],"6.21 upbm affinity estimate (log intensity, higher = more binding, comparable within an allelic series)"
same,binding signal,PROP1 [20],"6.5 upbm affinity estimate (log intensity, higher = more binding, comparable within an allelic series)"
same,binding signal,PROP1 [21],"6.55 upbm affinity estimate (log intensity, higher = more binding, comparable within an allelic series)"
same,binding signal,PROP1 [22],"6.51 upbm affinity estimate (log intensity, higher = more binding, comparable within an allelic series)"
same,binding signal,ALX1 [23],"6.3 upbm affinity estimate (log intensity, higher = more binding, comparable within an allelic series)"
GCTCCGCC,binding signal,VENTX [1],"8.31 upbm affinity estimate (log intensity, higher = more binding, comparable within an allelic series)"
same,binding signal,VENTX [2],"8.4 upbm affinity estimate (log intensity, higher = more binding, comparable within an allelic series)"
same,binding signal,VENTX [3],"8.22 upbm affinity estimate (log intensity, higher = more binding, comparable within an allelic series)"
CCAGCTGC,binding signal,VENTX [1],"8.15 upbm affinity estimate (log intensity, higher = more binding, comparable within an allelic series)"
same,binding signal,VENTX [2],"8.27 upbm affinity estimate (log intensity, higher = more binding, comparable within an allelic series)"
same,binding signal,VENTX [3],"8.21 upbm affinity estimate (log intensity, higher = more binding, comparable within an allelic series)"
same,binding signal,VAX1 [24],"7.42 upbm affinity estimate (log intensity, higher = more binding, comparable within an allelic series)"
same,binding signal,VAX1 [25],"7.3 upbm affinity estimate (log intensity, higher = more binding, comparable within an allelic series)"
same,binding signal,VAX1 [26],"7.2 upbm affinity estimate (log intensity, higher = more binding, comparable within an allelic series)"
CCCGTCCG,binding signal,VENTX [1],"7.93 upbm affinity estimate (log intensity, higher = more binding, comparable within an allelic series)"
same,binding signal,VENTX [2],"7.94 upbm affinity estimate (log intensity, higher = more binding, comparable within an allelic series)"
same,binding signal,VENTX [3],"7.87 upbm affinity estimate (log intensity, higher = more binding, comparable within an allelic series)"
same,binding signal,ALX3 [9],"7.62 upbm affinity estimate (log intensity, higher = more binding, comparable within an allelic series)"
same,binding signal,ALX3 [10],"7.58 upbm affinity estimate (log intensity, higher = more binding, comparable within an allelic series)"
same,binding signal,ALX3 [11],"7.67 upbm affinity estimate (log intensity, higher = more binding, comparable within an allelic series)"
same,binding signal,ALX3 [12],"7.65 upbm affinity estimate (log intensity, higher = more binding, comparable within an allelic series)"
same,binding signal,ALX3 [13],"7.6 upbm affinity estimate (log intensity, higher = more binding, comparable within an allelic series)"
CCGCTGGC,binding signal,VENTX [1],"7.68 upbm affinity estimate (log intensity, higher = more binding, comparable within an allelic series)"
same,binding signal,VENTX [2],"7.51 upbm affinity estimate (log intensity, higher = more binding, comparable within an allelic series)"
same,binding signal,VENTX [3],"7.74 upbm affinity estimate (log intensity, higher = more binding, comparable within an allelic series)"
same,binding signal,HOXB6 [4],"8.89 upbm affinity estimate (log intensity, higher = more binding, comparable within an allelic series)"
same,binding signal,VAX1 [24],"6.67 upbm affinity estimate (log intensity, higher = more binding, comparable within an allelic series)"
same,binding signal,VAX1 [25],"7.05 upbm affinity estimate (log intensity, higher = more binding, comparable within an allelic series)"
same,binding signal,VAX1 [26],"6.73 upbm affinity estimate (log intensity, higher = more binding, comparable within an allelic series)"
same,binding signal,HOXB6 [5],"8.76 upbm affinity estimate (log intensity, higher = more binding, comparable within an allelic series)"
